In PubChem BioAssay (NCATS):
Inconclusive results are not listed. Active and inactive are the calls of the source. The call rests on the fitted dose curve; in most records, active means well fitted inhibition curve with a large enough effect; inconclusive means small, poorly fitted or top-dose-only effect; inactive means flat fitted curve, though single readings scatter.

What was measured:
Assay in all cases: qHTS profiling for inhibitors of Plasmodium falciparum proliferation (AID 504749); further: nearly all actives have a fitted effect of over 60% in size
Settings in all cases: P. falciparum in erythrocytes, SYBR Green DNA, 72 h; series mostly up to 28.7 µM
7G8 = test system: 7G8
Procedure, shortened: (§1)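 In a 72 h erythrocytic culture (37 C, humidified, 5% CO2) at 2.5% hematocrit and 0.3% starting parasitemia, compounds were tested; SYBR Green I in detergent lysis buffer stained parasite DNA overnight.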

CP192 = test system: CP192
Procedure, shortened: as §1

CP201 = test system: CP201
Procedure, shortened: as §1

CP215 = test system: CP215
Procedure, shortened: as §1

CP247 = test system: CP247
Procedure, shortened: as §1

CP260 = test system: CP260
Procedure, shortened: as §1

CP266 = test system: CP266
Procedure, shortened: as §1

CP291 = test system: CP291
Procedure, shortened: as §1

CP297 = test system: CP297
Procedure, shortened: as §1

CP315 = test system: CP315
Procedure, shortened: as §1

CP325 = test system: CP325
Procedure, shortened: as §1

CP335 = test system: CP335
Procedure, shortened: as §1

DIV14 = test system: DIV14
Procedure, shortened: as §1

DIV30 = test system: DIV30
Procedure, shortened: as §1

ECU = test system: ECU
Procedure, shortened: as §1

GB4 = test system: GB4
Procedure, shortened: as §1

ICS = test system: ICS
Procedure, shortened: as §1

P93_24 = test system: P93_24
Procedure, shortened: as §1

PC49 = test system: PC49
Procedure, shortened: as §1

PC26 = test system: PC26
Procedure, shortened: as §1

Measured: Potency
Potency means the concentration at half of the fitted maximal effect.

CC1OC(OC2CCC3(C)C(CCC4C3CC(O)C3(C)C(C5=CC(=O)OC5)CCC43O)C2)CC(O)C1OC1CC(O)C(OC2CC(O)C(OC3OC(CO)C(O)C(O)C3O)C(C)O2)C(C)O1 (stereo not given)
not listed: PC26
inactive: all other assays above

COC(c1ccccc1)(c1ccccc1)C(Oc1nc(C)cc(C)n1)C(=O)O (stereo not given)
inactive: all assays above

OCC1O[C@@H](O[C@@H]2C(CO)OC(O)C(O)C2O)C(O)C(O)C1O (stereo not given in full)
inactive: all assays above

CC1(C)OC[C@@H]2O[C@@]3(C(=O)O)OC(C)(C)O[C@@H]3[C@@H]2O1
inactive: all assays above

O=C1C(I)=CC(=C(c2cc(I)c(O)c(I)c2)c2ccccc2C(=O)O)C=C1I
inactive: all assays above

O=[N+]([O-])O[C@H]1CO[C@H]2[C@@H]1OC[C@H]2O
inactive: all assays above

CCCCC(=O)OCC(=O)[C@]1(O)Cc2c(O)c3c(c(O)c2[C@H](OC2CC(NC(=O)C(F)(F)F)C(O)C(C)O2)C1)C(=O)c1c(OC)cccc1C3=O (stereo not given in full)
active: 7G8 1260 nM | CP192 2390 nM | CP201 4780 nM | CP215 4780 nM | CP247 3160 nM | CP260 2000 nM | CP266 1690 nM | CP291 4260 nM | CP297 1510 nM | CP315 1690 nM | CP325 3380 nM | CP335 1510 nM | DIV14 1690 nM | DIV30 1900 nM | ECU 2510 nM | GB4 3790 nM | ICS 794 nM | P93_24 2000 nM | PC26 1510 nM

C/C1=C2/[N-]C(C(CC(N)=O)[C@@]2(C)CCC(=O)NCC(C)OP(=O)([O-])O[C@H]2[C@@H](O)[C@@H](n3cnc4cc(C)c(C)cc43)O[C@@H]2CO)[C@]2(C)N=C(/C(C)=C3N=C(/C=C4N=C1C(CCC(N)=O)C\4(C)C)[C@@H](CCC(N)=O)[C@]\3(C)CC(N)=O)[C@@H](CCC(N)=O)[C@]2(C)CC(N)=O.CC(=O)O.[Co] (stereo not given in full)
inactive: all assays above

C=NC(C(=O)NC1C(=O)N2C1SC(C)(C)C2C(=O)O)c1ccccc1 (stereo not given)
inactive: all assays above

O=C1NC(=O)C2C3C=CC(C3)C12 (stereo not given)
inactive: all assays above

NC(=O)NC(CCC(=O)O)C(=O)O (stereo not given)
not listed: PC26
inactive: all other assays above

CC(=O)NC1[C@H]([C@H](O)[C@H](O)CO)OC(C(=O)O)=C[C@H]1N=C(N)N (stereo not given in full)
inactive: all assays above

OCCN1CC(O)C(O)C(O)C1CO (stereo not given)
inactive: all assays above

O=C(OC[C@@H]1O[C@@](O)(COC(=O)c2cccnc2)[C@H](OC(=O)c2cccnc2)[C@H]1OC(=O)c1cccnc1)c1cccnc1
inactive: all assays above

CC(C)C[C@@H](NC(=O)[C@@H](Cc1ccccc1)NC(=O)c1cnccn1)B(O)O
active: 7G8 39.8 nM | CP192 190 nM | CP201 536 nM | CP215 675 nM | CP247 126 nM | CP260 100 nM | CP266 379 nM | CP291 151 nM | CP297 379 nM | CP315 379 nM | CP325 151 nM | CP335 107 nM | DIV14 601 nM | DIV30 338 nM | ECU 126 nM | GB4 120 nM | ICS 44.7 nM | P93_24 158 nM | PC26 338 nM | PC49 158 nM

CC1(C)SC2C(NC(=O)C(C(=O)O)c3ccccc3)C(=O)N2C1C(=O)O (stereo not given)
inactive: all assays above

OCCOC[C@H]1O[C@H](OCCO)[C@H](OCCO)[C@@H](OCCO)[C@@H]1OCCO (tested in a mixture with another compound)
inactive: all assays above

CCCCN1CC(O)C(O)C(O)C1CO (stereo not given)
inactive: all assays above

C[C@H]1[C@@H](OC(=O)CCC(=O)O)OC2OC3(C)CC[C@H]4[C@H](C)CC[C@@H]1[C@@]24OO3 (stereo not given in full)
active: 7G8 1.4 nM | CP192 9.5 nM | CP201 12 nM | CP215 5.4 nM | CP247 5 nM | CP260 5 nM | CP266 23.9 nM | CP291 4.3 nM | CP297 4.8 nM | CP315 12 nM | CP325 6 nM | CP335 4.8 nM | DIV14 3.4 nM | DIV30 4.3 nM | ECU 2.8 nM | GB4 3 nM | ICS 3.2 nM | P93_24 2.2 nM | PC26 3.4 nM

C[n+]1c2cc(N)ccc2cc2ccc(N)cc21
active: 7G8 63.1 nM | CP192 1200 nM | CP201 1690 nM | CP215 1070 nM | CP247 1120 nM | CP260 316 nM | CP266 1350 nM | CP291 1200 nM | CP297 1350 nM | CP315 2130 nM | CP325 953 nM | CP335 849 nM | DIV14 213 nM | DIV30 1690 nM | ECU 1260 nM | GB4 213 nM | P93_24 562 nM | PC26 1350 nM | PC49 447 nM

CCN1CCN(C(=O)NC(C(=O)NC2C(=O)N3C(C(=O)O)=C(CSc4nnnn4C)CSC23)c2ccc(O)cc2)C(=O)C1=O (stereo not given)
inactive: all assays above
